In PubChem BioAssay AID1159577 (Broad Institute, 2015):
Screen size: about 1,300 compounds; about 240 (18%) were called active. Roughly 8% stayed inconclusive and do not appear here. The rule behind the calls is not given here. A selection follows. A call without a number means that no potency is given here. Potency and affinity values are given separately.

Test: toxicity to human hepatoma HepG2 cells – cell-based, cherry-picked samples, cytotoxicity control, dose response (AID 1159577)
Settings: HepG2 cytotoxicity counterscreen, plate reader; series mostly up to 19.5 µM

**Q.** Which outcome does the source give for `CCCNC(=O)N1[C@H](C#N)[C@H](c2ccc(-c3cccnc3)cc2)[C@H]1CO` here?
**A.** inactive

**Q.** With `COc1ccc2c3c([nH]c2c1)[C@@H](CO)N(Cc1ccccc1)CC31CCN(C(=O)c2cccnc2)CC1` as the molecule, how does the outcome read?
**A.** inactive

**Q.** Which outcome does the source give for `CS(=O)(=O)N1[C@H](C#N)[C@H](c2ccccc2-c2ccccc2)[C@H]1CO` here?
**A.** inactive

**Q.** With `Cc1ccc(S(=O)(=O)N(C)C[C@H]2Oc3ccc(NC(=O)c4ccncc4)cc3C(=O)N([C@@H](C)CO)C[C@@H]2C)cc1` as the molecule, how does the outcome read?
**A.** inactive

**Q.** Which outcome does the source give for `CO[C@H]1CN(C)C(=O)c2cc(NC(C)=O)ccc2OC[C@H](C)N(Cc2ccncc2)C[C@@H]1C` here?
**A.** inactive

**Q.** Which outcome does the source give for `N#Cc1ccc(-c2ccc(C3[C@@H]4CN(C(=O)C5CC5)C[C@H]3N4)cc2)cc1` (stereo partly specified) here?
**A.** inactive

**Q.** For `C[C@H]1CN([C@@H](C)CO)C(=O)c2ccccc2-c2ccccc2CO[C@@H]1CN(C)C(=O)Nc1ccc(-c2ccccc2)cc1`, which outcome is on record?
**A.** inactive

**Q.** With `COc1ccc2c3c([nH]c2c1)[C@@H](CO)N(Cc1ccccc1F)CC31CCN(C(=O)C2CCOCC2)CC1` as the molecule, how does the outcome read?
**A.** inactive

**Q.** With `Cc1ccc(S(=O)(=O)N(C)C[C@@H]2OCc3ccccc3-c3c(n(C)c4ccccc34)C(=O)N([C@H](C)CO)C[C@@H]2C)cc1` as the molecule, how does the outcome read?
**A.** inactive

**Q.** Which outcome does the source give for `Cc1ccccc1S(=O)(=O)N(C)C[C@@H]1OCc2ccccc2-c2c(n(C)c3ccccc23)C(=O)N([C@@H](C)CO)C[C@@H]1C` here?
**A.** inactive

**Q.** For `COCC(=O)N1CC2(C1)CN(Cc1ccccc1F)[C@H](CO)c1[nH]c3cc(OC)ccc3c12`, which outcome is on record?
**A.** inactive

**Q.** With `CN(C)CC(=O)Nc1ccc2c(c1)[C@@H]1C[C@H](CC(=O)N3CCOCC3)O[C@@H](CO)[C@@H]1O2` as the molecule, how does the outcome read?
**A.** inactive

**Q.** For `N#Cc1ccc(-c2ccc([C@@H]3[C@@H]4CN(Cc5cocn5)C[C@H]3N4)cc2)cc1`, which outcome is on record?
**A.** inactive

**Q.** For `N#Cc1ccc(-c2ccc([C@@H]3[C@@H]4CN(S(=O)(=O)Cc5ccccc5)C[C@H]3N4)cc2)cc1`, which outcome is on record?
**A.** inactive

**Q.** With `N#Cc1ccc(-c2ccc([C@@H]3[C@@H](CO)N4C(=O)CN(C(=O)C5CCC5)C[C@@H]34)cc2)cc1` as the molecule, how does the outcome read?
**A.** inactive

**Q.** For `CCCC#Cc1ccc2c(c1)O[C@H](CN(C)C(=O)c1ccccc1F)[C@@H](C)CN([C@H](C)CO)S2(=O)=O`, which outcome is on record?
**A.** inactive

**Q.** Which outcome does the source give for `C/C=C/c1ccc2c(c1)[C@@H]1[C@@H](CCN1S(=O)(=O)c1ccccc1C)[C@H](CO)N2` here?
**A.** inactive

**Q.** With `COc1cccc(CNC(=O)c2cc3c(c(-c4cccc(-c5ccncc5)c4)n2)[C@@H](CCO)N([S@](=O)C(C)(C)C)C3)c1` as the molecule, how does the outcome read?
**A.** inactive

**Q.** Which outcome does the source give for `C[C@H]1CN([C@@H](C)CO)S(=O)(=O)c2ccc(C#Cc3ccccc3F)cc2O[C@H]1CN(C)C(=O)c1ccc2c(c1)OCO2` here?
**A.** inactive

**Q.** With `CCCNC(=O)c1cc2c(c(-c3cccc(-c4cc5ccccc5o4)c3)n1)[C@H](CCO)N(C(=O)NC(C)C)C2` as the molecule, how does the outcome read?
**A.** inactive

**Q.** With `O=C(c1ccccc1F)N1CC(=O)N2[C@H](C1)[C@@H](c1ccc(-c3ccc(F)cc3)cc1)[C@@H]2CO` as the molecule, how does the outcome read?
**A.** inactive

**Q.** Which outcome does the source give for `C/C=C/c1ccc([C@H]2[C@@H](CO)N(CC3CCCC3)C23CN(C(=O)CC2CC2)C3)cc1` here?
**A.** inactive

**Q.** With `Cc1ccccc1S(=O)(=O)N1C[C@@H]2N[C@H](C1)C2c1ccc(-c2ccc(C#N)cc2)cc1` (stereo partly specified) as the molecule, how does the outcome read?
**A.** inactive

**Q.** Which outcome does the source give for `COc1cccc(CN2[C@@H]3CNC[C@H]2[C@H]3c2ccc(-c3ccccc3OC)cc2)c1` here?
**A.** inactive

**Q.** With `COc1ccccc1CN1C[C@@H]2N[C@H](C1)C2c1ccc(-c2ccncc2)cc1` (stereo partly specified) as the molecule, how does the outcome read?
**A.** inactive

**Q.** For `COc1ccccc1-c1ccc([C@@H]2[C@@H](C#N)N[C@@H]2CO)cc1`, which outcome is on record?
**A.** inactive

**Q.** For `CCCC(=O)N1CCC2(CC1)CN(Cc1cccnc1)[C@@H](CO)c1[nH]c3cc(OC)ccc3c12`, which outcome is on record?
**A.** inactive

**Q.** Which outcome does the source give for `CCC(=O)N1CC2(C1)CN(S(=O)(=O)c1ccccc1)[C@@H](CO)c1[nH]c3cc(OC)ccc3c12` here?
**A.** inactive

**Q.** With `CS(=O)(=O)N1[C@H](C#N)[C@H](c2ccccc2-c2ccc(F)cc2)[C@H]1CO` as the molecule, how does the outcome read?
**A.** inactive

**Q.** Which outcome does the source give for `COc1ccc(S(=O)(=O)Nc2ccc3c(c2)CC(=O)N([C@H](C)CO)C[C@H](C)[C@H](CN(C)S(=O)(=O)c2ccc(C)cc2)O3)cc1` here?
**A.** inactive

**Q.** Which outcome does the source give for `N#C[C@@H]1[C@H](c2ccccc2C2=CCCCC2)[C@@H](CO)N1C(=O)c1cccc(F)c1` here?
**A.** inactive

**Q.** For `COc1ccc(-c2ccc(C3[C@H]4CNC[C@@H]3N4C(=O)Nc3ccc(C(F)(F)F)cc3)cc2)cc1` (stereo partly specified), which outcome is on record?
**A.** inactive

**Q.** With `COc1cccc(-c2ccc(C3[C@@H]4CN(C(=O)C5CC5)C[C@H]3N4)cc2)c1` (stereo partly specified) as the molecule, how does the outcome read?
**A.** inactive

**Q.** For `O=C(Nc1ccc(C(F)(F)F)cc1)N1C[C@@H]2N[C@H](C1)C2c1ccc(-c2cccnc2)cc1` (stereo partly specified), which outcome is on record?
**A.** inactive

**Q.** With `O=C(c1cnccn1)N1CC(=O)N2[C@@H](CO)[C@@H](c3ccc(C#CCc4ccccc4)cc3)[C@@H]2C1` as the molecule, how does the outcome read?
**A.** inactive

**Q.** Which outcome does the source give for `CCC(=O)N1CC2(C1)CN(Cc1cc(F)ccc1F)[C@H](CO)c1[nH]c3cc(OC)ccc3c12` here?
**A.** inactive

**Q.** For `CC(C)(C)[S@@](=O)N1Cc2cc(C(=O)N3CCc4ccccc4C3)nc(-c3cccc(-c4ccncc4)c3)c2[C@H]1CCO`, which outcome is on record?
**A.** inactive

**Q.** Which outcome does the source give for `C[C@H]1CN([C@@H](C)CO)C(=O)CCCn2nncc2CO[C@H]1CN(C)C(=O)Nc1ccc(N2CCCCC2)cc1` here?
**A.** inactive

**Q.** With `C[C@@H]1CN([C@H](C)CO)C(=O)c2cc(/C=C/c3ccccc3)cnc2O[C@H]1CN(C)C(=O)NC1CCCCC1` as the molecule, how does the outcome read?
**A.** inactive

**Q.** Which outcome does the source give for `CN(C)CC#Cc1ccc([C@@H]2[C@H](CO)N3C(=O)CN(C(=O)Cc4cccnc4)C[C@@H]23)cc1` here?
**A.** inactive

**Q.** For `COCC(=O)Nc1ccc2c(c1)C(=O)N(C)C[C@H](OC)[C@H](C)CN(Cc1cccc(F)c1)[C@@H](C)CO2`, which outcome is on record?
**A.** inactive

**Q.** Which outcome does the source give for `C[C@@H]1CN([C@H](C)CO)C(=O)c2cccc(NC(=O)c3nc4ccccc4s3)c2O[C@H]1CN(C)C(=O)Nc1ccc(C(F)(F)F)cc1` here?
**A.** inactive

**Q.** With `CCCNC(=O)N1CCC2(CC1)CN(Cc1ccc(F)cc1)[C@@H](CO)c1[nH]c3cc(OC)ccc3c12` as the molecule, how does the outcome read?
**A.** inactive

**Q.** For `CO[C@@H]1CN(C)C(=O)c2ccc(NC(=O)c3nc4ccccc4s3)cc2OC[C@@H](C)N(Cc2ccccc2)C[C@H]1C`, which outcome is on record?
**A.** inactive

**Q.** Which outcome does the source give for `COc1cc(CN2[C@@H]3CNC[C@H]2C3c2ccc(-c3ccccc3)cc2)cc(OC)c1` (stereo partly specified) here?
**A.** inactive

**Q.** Which outcome does the source give for `COc1ccc(-c2ccc(C3[C@H]4CNC[C@@H]3N4S(=O)(=O)c3cccc(OC)c3)cc2)cc1` (stereo partly specified) here?
**A.** inactive

**Q.** With `CCC(=O)N1CC2(C1)CN(Cc1cccc(Cl)c1)[C@H](CO)c1[nH]c3cc(OC)ccc3c12` as the molecule, how does the outcome read?
**A.** inactive

**Q.** For `C[C@@H]1CN([C@H](C)CO)C(=O)c2cccc(NS(=O)(=O)c3cccs3)c2O[C@H]1CN(C)Cc1ccc(C(F)(F)F)cc1`, which outcome is on record?
**A.** inactive

**Q.** For `COc1ccc(C#Cc2ccc3c(c2)O[C@H](CN(C)C(=O)Nc2cccc(OC)c2)[C@H](C)CN([C@@H](C)CO)S3(=O)=O)cc1`, which outcome is on record?
**A.** inactive

**Q.** Which outcome does the source give for `CC(C)(C)[S@](=O)N1Cc2cc(C(=O)NC3CCC3)nc(-c3cccc(Br)c3)c2[C@@H]1CCO` here?
**A.** inactive

**Q.** Which outcome does the source give for `COc1ccc(S(=O)(=O)N(C)C[C@@H]2OCc3ccccc3-c3c(n(C)c4ccccc34)C(=O)N([C@@H](C)CO)C[C@@H]2C)cc1` here?
**A.** inactive

**Q.** Which outcome does the source give for `COc1ccc2c3c(n(C)c2c1)[C@H](CO)N(C(=O)c1cccc(F)c1)CC31CN(C(=O)c2cccc(F)c2)C1` here?
**A.** inactive

**Q.** Which outcome does the source give for `CO[C@@H]1CN(C)C(=O)c2ccc(NC(=O)c3cc(C)on3)cc2OC[C@@H](C)N(S(=O)(=O)c2cccc(C)c2)C[C@H]1C` here?
**A.** inactive

**Q.** With `CCC(=O)N1CCC2(CC1)CN(Cc1cccc(OC)c1)[C@@H](CO)c1[nH]c3cc(OC)ccc3c12` as the molecule, how does the outcome read?
**A.** inactive

**Q.** With `C[C@@H]1CN([C@H](C)CO)C(=O)c2c(c3ccccc3n2C)-c2ccccc2CO[C@@H]1CN(C)C(=O)c1cc(Cl)cc(Cl)c1` as the molecule, how does the outcome read?
**A.** inactive

**Q.** With `COc1ccc(CN2C[C@H](C)[C@@H](OC)CN(C)C(=O)c3cc(NC(=O)c4nc5ccccc5s4)ccc3OC[C@@H]2C)cc1` as the molecule, how does the outcome read?
**A.** inactive

**Q.** For `CCCNC(=O)Nc1ccc2c(c1)C(=O)N(C)C[C@H](OC)[C@@H](C)CN(C(=O)C1CCOCC1)[C@@H](C)CO2`, which outcome is on record?
**A.** inactive

**Q.** For `C/C=C/c1ccc2c(c1)[C@H]1[C@H](CCN1C(=O)c1ccc3c(c1)OCO3)[C@H](CO)N2`, which outcome is on record?
**A.** inactive

**Q.** With `C/C=C/c1ccc2c(c1)[C@H]1[C@H](CCN1S(=O)(=O)c1cccc(F)c1)[C@@H](CO)N2` as the molecule, how does the outcome read?
**A.** inactive

**Q.** Which outcome does the source give for `C[C@@H]1CN([C@@H](C)CO)S(=O)(=O)c2ccc(/C=C/c3ccccc3)cc2O[C@H]1CN(C)C(=O)c1ccc2c(c1)OCO2` here?
**A.** inactive

**Q.** For `C/C=C/c1ccc(C2[C@H]3CNC[C@@H]2N3Cc2cc(F)ccc2F)cc1` (stereo partly specified), which outcome is on record?
**A.** inactive

**Q.** With `C[C@@H]1CN([C@@H](C)CO)C(=O)c2cc(NC(=O)Nc3ccccc3)ccc2O[C@@H]1CN(C)C(=O)Nc1cccc2ccccc12` as the molecule, how does the outcome read?
**A.** inactive

**Q.** Which outcome does the source give for `COc1ccc2c3c([nH]c2c1)[C@@H](CO)N(Cc1ccccc1Cl)CC31CCN(C(=O)C2CC2)CC1` here?
**A.** inactive

**Q.** For `CCC(=O)N1CC2(C1)CN(Cc1ccc(Cl)cc1)[C@@H](CO)c1[nH]c3cc(OC)ccc3c12`, which outcome is on record?
**A.** inactive

**Q.** With `C/C=C/c1ccc2c(c1)[C@H]1[C@H](CCN1S(=O)(=O)c1ccccc1C)[C@@H](CO)N2` as the molecule, how does the outcome read?
**A.** inactive

**Q.** Which outcome does the source give for `CO[C@@H]1CN(C)C(=O)c2cc(NC(C)=O)ccc2OC[C@@H](C)N(C(=O)Cc2cccnc2)C[C@H]1C` here?
**A.** inactive

**Q.** For `O=C(C[C@H]1C[C@@H]2c3cc(NC(=O)Nc4ccccc4)ccc3O[C@@H]2[C@H](CO)O1)NCc1ccccc1`, which outcome is on record?
**A.** inactive

**Q.** With `CCCN1[C@H](CO)[C@H](c2ccc(C3=CCCC3)cc2)[C@H]1CN(C(C)=O)C1CCCC1` as the molecule, how does the outcome read?
**A.** inactive

**Q.** For `CCC(=O)N1[C@H](CO)[C@H](c2ccccc2)[C@@H]1CN(CC)C(=O)c1cccc(F)c1`, which outcome is on record?
**A.** inactive

**Q.** For `CN(C)CC(=O)N1[C@H](CO)[C@H](c2ccc(-c3cccc(C(=O)N(C)C)c3)cc2)[C@@H]1C#N`, which outcome is on record?
**A.** inactive

**Q.** With `C[C@@H]1CN([C@H](C)CO)S(=O)(=O)c2ccc(C3=CCCCC3)cc2O[C@H]1CN(C)C(=O)Cc1ccncc1` as the molecule, how does the outcome read?
**A.** inactive
